Results: PubChem BioAssay (NCI)
Several values for one entry are separate records, joined by “and”; a condition that tells them apart may be missing. Equal entries are not always repeated. The panel holds about 83,000 compounds, 20% with a hit somewhere; the sample as a whole holds those more often.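 Cells were grown in 96-well plates and exposed to the test compound at a single concentration for 48 hours; results are reported as percent growth, with values below 10 considered active.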 Activity calls are given as the source filed them.

Columns and labels:
Assay in all cases: NCI-60 one-dose screen, 48 h (100 = growth as untreated, 0 = no growth, -100 = all killed)
SR leukemia = tested on: SR leukemia
RPMI-8226 leukemia = tested on: RPMI-8226 leukemia
OVCAR-8 ovarian = tested on: OVCAR-8 ovarian
OVCAR-5 ovarian = tested on: OVCAR-5 ovarian
OVCAR-4 ovarian = tested on: OVCAR-4 ovarian
SK-OV-3 ovarian = tested on: SK-OV-3 ovarian
IGROV1 ovarian = tested on: IGROV1 ovarian
OVCAR-3 ovarian = tested on: OVCAR-3 ovarian
HS 578T breast = tested on: HS 578T breast
NCI/ADR-RES ovarian = tested on: NCI/ADR-RES ovarian

Q: `NC(=O)NO` was tested. Which growth (SR leukemia; 10 µM unless noted) did it give?
A: Its growth is 54.6% (inactive).

Q: And the growth (RPMI-8226 leukemia; 10 µM unless noted)?
A: Its growth is 98.8% (inactive) and 42.1% (inactive).

Q: What about the growth (OVCAR-8 ovarian; 10 µM unless noted) of the same compound?
A: The growth was 99.8% (inactive).

Q: And the growth (OVCAR-5 ovarian; 10 µM unless noted)?
A: The growth was 108% (inactive) and 45.8% (inactive).

Q: What about the growth (OVCAR-4 ovarian; 10 µM unless noted) of the same compound?
A: The growth was 105% (inactive) and 59.5% (inactive).

Q: And the growth (SK-OV-3 ovarian; 10 µM unless noted)?
A: Its growth is 107% (inactive) and 56.4% (inactive).

Q: And the growth (IGROV1 ovarian; 10 µM unless noted)?
A: Its growth is 104% (inactive) and 47% (inactive).

Q: And the growth (OVCAR-3 ovarian; 10 µM unless noted)?
A: Its growth is 110% (inactive) and 70.1% (inactive).

Q: And the growth (HS 578T breast; 10 µM unless noted)?
A: Its growth is 109% (inactive) and -24.6% (active).

Q: Which results are given for `O=Nc1ccc(O)cc1`?
A: growth (SR leukemia; 10 µM unless noted): 79.4% (inactive) and 74.3% (inactive); growth (RPMI-8226 leukemia; 10 µM unless noted): 97.6% (inactive) and 103% (inactive); growth (OVCAR-8 ovarian; 10 µM unless noted): 106% (inactive) and 92.4% (inactive); growth (OVCAR-5 ovarian; 10 µM unless noted): 105% (inactive) and 98.9% (inactive); growth (OVCAR-4 ovarian; 10 µM unless noted): 108% (inactive) and 106% (inactive); growth (SK-OV-3 ovarian; 10 µM unless noted): 108% (inactive) and 107% (inactive); growth (IGROV1 ovarian; 10 µM unless noted): 91.7% (inactive) and 82% (inactive); growth (OVCAR-3 ovarian; 10 µM unless noted): 89.2% (inactive) and 97.7% (inactive); growth (HS 578T breast; 10 µM unless noted): 104% (inactive) and 96.6% (inactive)

Q: Which growth (SR leukemia; 10 µM unless noted) does the source give for `O=C(/C=C/c1ccccn1)c1ccccc1O` here?
A: Its growth is 4.76% (active).

Q: And the growth (RPMI-8226 leukemia; 10 µM unless noted)?
A: Its growth is 2.44% (active) and -0.787% (active).

Q: What about the growth (OVCAR-8 ovarian; 10 µM unless noted) of the same compound?
A: The growth was 54.4% (inactive) and 84.8% (inactive).

Q: And the growth (OVCAR-5 ovarian; 10 µM unless noted)?
A: The growth was 77.1% (inactive) and 92.3% (inactive).

Q: And the growth (OVCAR-4 ovarian; 10 µM unless noted)?
A: The growth was 101% (inactive) and 88.2% (inactive).

Q: And the growth (SK-OV-3 ovarian; 10 µM unless noted)?
A: The growth was 111% (inactive) and 113% (inactive).

Q: What about the growth (IGROV1 ovarian; 10 µM unless noted) of the same compound?
A: Its growth is 38.1% (inactive) and 66.6% (inactive).

Q: And the growth (OVCAR-3 ovarian; 10 µM unless noted)?
A: The growth was 84.4% (inactive) and 44.9% (inactive).

Q: What about the growth (HS 578T breast; 10 µM unless noted) of the same compound?
A: Its growth is 87.2% (inactive).

Q: For `CCc1ccccc1-n1c(N)c(C#N)c(-c2ccc(OC)c(OC)c2)c(C#N)c1=O`, which growth (SR leukemia; 10 µM unless noted) is on record?
A: Its growth is 83% [100 µM] (inactive).

Q: What about the growth (RPMI-8226 leukemia; 10 µM) of the same compound?
A: Its growth is 112% (inactive).

Q: And the growth (RPMI-8226 leukemia; 100 µM)?
A: Its growth is 87.7% (inactive).

Q: What about the growth (OVCAR-8 ovarian; 10 µM) of the same compound?
A: The growth was 109% (inactive).

Q: And the growth (OVCAR-8 ovarian; 100 µM)?
A: The growth was -24.4% (active).

Q: What about the growth (OVCAR-4 ovarian; 10 µM) of the same compound?
A: Its growth is 113% (inactive).

Q: What about the growth (OVCAR-4 ovarian; 100 µM) of the same compound?
A: Its growth is 28% (inactive).

Q: And the growth (SK-OV-3 ovarian; 10 µM)?
A: The growth was 111% (inactive).

Q: What about the growth (SK-OV-3 ovarian; 100 µM) of the same compound?
A: Its growth is -20.7% (active).

Q: And the growth (IGROV1 ovarian; 10 µM)?
A: Its growth is 107% (inactive).

Q: What about the growth (IGROV1 ovarian; 100 µM) of the same compound?
A: Its growth is 22.2% (inactive).

Q: And the growth (OVCAR-3 ovarian; 10 µM)?
A: The growth was 113% (inactive).

Q: And the growth (OVCAR-3 ovarian; 100 µM)?
A: The growth was 13.4% (inactive).

Q: What about the growth (HS 578T breast; 10 µM) of the same compound?
A: The growth was 116% (inactive).

Q: And the growth (HS 578T breast; 100 µM)?
A: The growth was 27.2% (inactive).

Q: What about the growth (NCI/ADR-RES ovarian; 10 µM) of the same compound?
A: The growth was 111% (inactive).

Q: And the growth (NCI/ADR-RES ovarian; 100 µM)?
A: The growth was 22.1% (inactive).

Q: What does the source list for `O=C(O)c1sccc1O`?
A: growth (SR leukemia; 10 µM): 67.7% (inactive); growth (SR leukemia; 100 µM): 4.33% (active); growth (RPMI-8226 leukemia; 10 µM): 71.4% (inactive); growth (RPMI-8226 leukemia; 100 µM): 16% (inactive); growth (OVCAR-8 ovarian; 10 µM): 82.4% (inactive); growth (OVCAR-8 ovarian; 100 µM): 37.8% (inactive); growth (OVCAR-5 ovarian; 10 µM): 102% (inactive); growth (OVCAR-5 ovarian; 100 µM): 38% (inactive); growth (OVCAR-4 ovarian; 10 µM): 76.5% (inactive); growth (OVCAR-4 ovarian; 100 µM): 29.9% (inactive); growth (SK-OV-3 ovarian; 10 µM): 84.5% (inactive); growth (SK-OV-3 ovarian; 100 µM): 80.9% (inactive); growth (IGROV1 ovarian; 10 µM): 74.7% (inactive); growth (IGROV1 ovarian; 100 µM): 36% (inactive); growth (OVCAR-3 ovarian; 10 µM): 75.1% (inactive); growth (OVCAR-3 ovarian; 100 µM): 11.1% (inactive); growth (HS 578T breast; 10 µM): 65.6% (inactive); growth (HS 578T breast; 100 µM): 19.5% (inactive); growth (NCI/ADR-RES ovarian; 10 µM): 81.5% (inactive); growth (NCI/ADR-RES ovarian; 100 µM): 36% (inactive)

Q: Which results are given for `Cc1ncsc1CCO`?
A: growth (SR leukemia; 10 µM unless noted): 104% (inactive) and 111% (inactive); growth (RPMI-8226 leukemia; 10 µM unless noted): 106% (inactive) and 122% (inactive); growth (OVCAR-8 ovarian; 10 µM unless noted): 104% (inactive) and 97% (inactive); growth (OVCAR-5 ovarian; 10 µM unless noted): 103% (inactive); growth (OVCAR-4 ovarian; 10 µM unless noted): 120% (inactive) and 116% (inactive); growth (SK-OV-3 ovarian; 10 µM unless noted): 101% (inactive) and 110% (inactive); growth (IGROV1 ovarian; 10 µM unless noted): 124% (inactive) and 107% (inactive); growth (OVCAR-3 ovarian; 10 µM unless noted): 124% (inactive) and 93.9% (inactive); growth (HS 578T breast; 10 µM unless noted): 110% (inactive) and 101% (inactive)

Q: How did the growth (SR leukemia; 10 µM unless noted) turn out when `NC(=O)c1ccccc1OCC(O)CO` (configuration not stated) was run?
A: Its growth is 94.9% (inactive).

Q: And the growth (RPMI-8226 leukemia; 10 µM unless noted)?
A: Its growth is 99% (inactive).

Q: What about the growth (OVCAR-8 ovarian; 10 µM unless noted) of the same compound?
A: The growth was 104% (inactive).

Q: And the growth (OVCAR-5 ovarian; 10 µM unless noted)?
A: Its growth is 99.5% (inactive).

Q: What about the growth (OVCAR-4 ovarian; 10 µM unless noted) of the same compound?
A: Its growth is 103% (inactive).

Q: What about the growth (SK-OV-3 ovarian; 10 µM unless noted) of the same compound?
A: The growth was 109% (inactive).

Q: What about the growth (IGROV1 ovarian; 10 µM unless noted) of the same compound?
A: Its growth is 108% (inactive).

Q: What about the growth (OVCAR-3 ovarian; 10 µM unless noted) of the same compound?
A: Its growth is 106% (inactive).

Q: And the growth (HS 578T breast; 10 µM unless noted)?
A: Its growth is 117% (inactive).

Q: And the growth (NCI/ADR-RES ovarian; 10 µM unless noted)?
A: The growth was 119% (inactive).

Q: What does the source list for `CC(C)Cc1ccc(C(C)C(=O)NCc2ccc(Cn3c(=O)sn(CCCCl)c3=O)cc2)cc1` (configuration not stated)?
A: growth (SR leukemia; 10 µM unless noted): 108% (inactive) and 3.82% (active); growth (RPMI-8226 leukemia; 10 µM unless noted): 99.8% (inactive) and -30.9% (active); growth (OVCAR-8 ovarian; 10 µM unless noted): 94.5% (inactive) and -3.85% (active); growth (OVCAR-5 ovarian; 10 µM unless noted): 105% (inactive) and -52.9% (active); growth (OVCAR-4 ovarian; 10 µM unless noted): 79.8% (inactive) and -94.2% (active); growth (SK-OV-3 ovarian; 10 µM unless noted): 107% (inactive) and 69.5% (inactive); growth (IGROV1 ovarian; 10 µM unless noted): 99.3% (inactive) and -79.1% (active); growth (OVCAR-3 ovarian; 10 µM unless noted): 98.2% (inactive) and -83.4% (active); growth (HS 578T breast; 10 µM unless noted): 106% (inactive) and -11% (active)
